Measurements as given in PubChem BioAssay (NCI).
Compounds without any hit were thinned out: in the full panel of roughly 79,000, 15% have a hit. The source made the active and inactive calls. Cut-off read from the data, not from the text of the source: active = growth inhibition above about 70%; inactive = the rest.

Experiments:
[1] = NCI Yeast Anticancer Drug Screen. Data for the wt1 strain (AID 149);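 note: 0% = growth of vehicle-treated wt1 cultures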; conditions: S. cerevisiae wt1 strain (SPY 50644) growth inhibition, stronger effect = higher value
Outline: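 wt1 yeast, compound-treated; % growth inhibition vs vehicle control.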

[2] = NCI Yeast Anticancer Drug Screen. Data for the rad50EPP+ strain (AID 151);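 note: 0% = growth of vehicle-treated control cultures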; conditions: S. cerevisiae rad50 mutant strain, stronger effect = higher value
Outline: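 rad50EPP+ yeast treated with test compounds. Readout: growth vs vehicle control.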

[3] = NCI Yeast Anticancer Drug Screen. Data for the mgt1 strain (AID 153); conditions: S. cerevisiae mgt1 mutant growth inhibition, stronger effect = higher value
Outline: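 Growth inhibition relative to vehicle controls was scored for the mgt1 yeast strain after compound exposure.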

[4] = NCI Yeast Anticancer Drug Screen. Data for the rad50 strain (AID 155);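 note: 0% = growth of vehicle-only cultures of the same strain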; conditions: S. cerevisiae rad50 strain growth inhibition, stronger effect = higher value
Outline: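 Genetically altered yeast (DNA repair pathway); compound treatment; growth inhibition vs vehicle ctrl.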

[5] = NCI Yeast Anticancer Drug Screen. Data for the mec2-1 strain (AID 157); conditions: S. cerevisiae mec2-1 strain, stronger effect = higher value
Outline: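 Growth inhibition is read against vehicle-treated controls after compound exposure of the mec2-1 yeast strain, which is defective in DNA damage repair or cell cycle control.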

[6] = NCI Yeast Anticancer Drug Screen. Data for the rad14 strain (AID 159);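 note: 0% = growth of vehicle-treated control cultures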; conditions: S. cerevisiae rad14 strain growth inhibition, stronger effect = higher value
Outline: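 Test compounds were applied to a repair-deficient yeast strain. Its growth was then compared with that of cultures given vehicle alone, and inhibition was expressed relative to those controls.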

[7] = NCI Yeast Anticancer Drug Screen. Data for the sgs1 mgt1 strain (AID 161);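 note: 0% = growth of cultures given vehicle only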; conditions: S. cerevisiae sgs1 mgt1 strain, stronger effect = higher value
Outline: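 Yeast cells carrying a defined DNA-repair defect were exposed to test compounds. Growth inhibition was measured relative to vehicle-treated controls.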

[8] = NCI Yeast Anticancer Drug Screen. Data for the CLN2oe strain (AID 163);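 note: 0% = growth of vehicle-only control cultures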; conditions: S. cerevisiae CLN2oe strain, stronger effect = higher value
Outline: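 Compound-treated yeast; growth vs vehicle ctrl = % inhibition. Genetically altered strain (cell-cycle control).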

[9] = NCI Yeast Anticancer Drug Screen. Data for the cln2 rad14 strain (AID 165);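 note: 0% = growth equal to vehicle treated cultures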; conditions: S. cerevisiae cln2 rad14 strain, stronger effect = higher value
Outline: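 Growth inhibition, relative to vehicle-treated controls, is the read-out. The test organism is a yeast strain with defined genetic alterations, cln2 rad14.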

[10] = NCI Yeast Anticancer Drug Screen. Data for the bub3 strain (AID 167); conditions: S. cerevisiae bub3 mutant strain, stronger effect = higher value
Outline: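 Yeast carrying a defined mutation is treated with each compound, and growth is compared with that of vehicle-exposed cells to give inhibition.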

[11] = NCI Yeast Anticancer Drug Screen. Data for the wt2 strain (AID 169);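 note: 0% = growth of vehicle-treated yeast cultures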; conditions: S. cerevisiae wt2 strain growth inhibition, stronger effect = higher value
Outline: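 Compound exposure of yeast; growth compared with vehicle controls; inhibition reported.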

[12] = NCI Yeast Anticancer Drug Screen. Data for the mlh1 strain (AID 171);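 note: 0% = growth of vehicle-treated control cultures of the same strain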; conditions: S. cerevisiae mlh1 strain growth inhibition, stronger effect = higher value
Outline: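 Compounds are applied to a genetically altered yeast strain, and its growth is compared with that of vehicle-treated cultures to give percent inhibition.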

[13] = NCI Yeast Anticancer Drug Screen. Data for the sgs1 strain (AID 173);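 note: 0% = growth of vehicle-only control cultures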; conditions: S. cerevisiae sgs1 mutant, stronger effect = higher value
Outline: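 Compounds applied to genetically altered yeast; growth compared with vehicle-treated cultures to give % inhibition.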

[14] = NCI Yeast Anticancer Drug Screen. Data for the mlh1 rad18 strain (AID 175); conditions: S. cerevisiae mlh1 rad18 strain growth inhibition, stronger effect = higher value
Outline: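 Cells of a genetically altered yeast strain, deficient in DNA damage repair, were treated with compound. Their growth was then compared with that of vehicle-treated cultures to give inhibition.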

[15] = NCI Yeast Anticancer Drug Screen. Data for the rad18 strain (AID 177); conditions: S. cerevisiae rad18 mutant growth inhibition, stronger effect = higher value
Outline: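 Compounds are applied to a repair-deficient yeast strain, and growth is compared with that of vehicle-treated cultures to give percent inhibition.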

[16] = at 5.0 µM (retest, dose inferred, filed as 0.5)
[17] = at 50.0 µM (retest, dose inferred, filed as 5.0)

Measured: growth inhibition

O=C(O)CN(CCNC(=O)OCC1c2ccccc2-c2ccccc21)CCNC(=O)OCC1c2ccccc2-c2ccccc21
inactive: [1]; at 1.2 µM -1% | [1]; at 3.7 µM -4% | [1]; at 11.0 µM 2% | [2]; at 1.2 µM 0% | [2]; at 3.7 µM 4% | [2]; at 11.0 µM 5% | [2]; at 33.0 µM 7% | [2]; at 100.0 µM 5% | [3]; at 1.2 µM -4% | [3]; at 3.7 µM -1% | [3]; at 11.0 µM 9% | [4]; at 1.2 µM -3% | [4]; at 3.7 µM -9% | [4]; [16] -21% | [4]; at 11.0 µM 11% | [4]; [17] 36% | [5]; at 1.2 µM -3% | [5]; at 3.7 µM -5% | [5]; [16] -10% | [5]; at 11.0 µM -3% | [5]; [17] -6% | [6]; at 1.2 µM 0% | [6]; at 3.7 µM 1% | [6]; at 11.0 µM 34% | [7]; [16] -1% | [7]; [17] -4% | [8]; at 1.2 µM -1% | [8]; at 3.7 µM 1% | [8]; at 11.0 µM 2% | [9]; [16] 3% | [9]; [17] 15% | [10]; at 1.2 µM -1% | [10]; at 3.7 µM 0% | [10]; [16] -16% | [10]; at 11.0 µM 1% | [10]; [17] -9% | [11]; at 1.2 µM -3% | [11]; at 3.7 µM -3% | [12]; at 1.2 µM -1% | [12]; at 3.7 µM -3% | [12]; at 11.0 µM 11% | [13]; at 1.2 µM 0% | [13]; at 3.7 µM -1% | [13]; at 11.0 µM 9% | [14]; [16] 3% | [14]; [17] 62% | [15]; at 1.2 µM -2% | [15]; at 3.7 µM -2% | [15]; at 11.0 µM 4%
active: [1]; at 33.0 µM 71% | [1]; at 100.0 µM 94% | [3]; at 33.0 µM 98% | [3]; at 100.0 µM 95% | [4]; at 33.0 µM 97% | [4]; at 50.0 µM 93.7% | [4]; at 100.0 µM 94% | [5]; at 33.0 µM 98% | [5]; at 50.0 µM 95.3% | [5]; at 100.0 µM 96% | [6]; at 33.0 µM 98% | [6]; at 100.0 µM 95% | [7]; at 50.0 µM 95.5% | [8]; at 33.0 µM 96% | [8]; at 100.0 µM 90% | [9]; at 50.0 µM 93.5% | [10]; at 33.0 µM 93% | [10]; at 50.0 µM 95% | [10]; at 100.0 µM 94% | [11]; at 11.0 µM 75% | [11]; at 33.0 µM 98% | [11]; at 100.0 µM 95% | [12]; at 33.0 µM 98% | [12]; at 100.0 µM 96% | [13]; at 33.0 µM 97% | [13]; at 100.0 µM 94% | [14]; at 50.0 µM 95.1% | [15]; at 33.0 µM 95% | [15]; at 100.0 µM 94%

COc1ccc2nc3cccc([N+](=O)[O-])c3c(NCCCO)c2c1
active: [1]; at 11.0 µM 94% | [1]; at 33.0 µM 97% | [1]; at 100.0 µM 97% | [2]; at 11.0 µM 75% | [2]; at 33.0 µM 94% | [2]; at 100.0 µM 97% | [3]; at 11.0 µM 92% | [3]; at 33.0 µM 96% | [3]; at 100.0 µM 96% | [4]; at 1.2 µM 87% | [4]; at 3.7 µM 93% | [4]; [16] 95% | [4]; at 11.0 µM 95% | [4]; at 33.0 µM 97% | [4]; [17] 98% | [4]; at 50.0 µM 86.8% | [4]; at 100.0 µM 97% | [5]; at 1.2 µM 93% | [5]; at 3.7 µM 96% | [5]; [16] 97% | [5]; at 11.0 µM 98% | [5]; at 33.0 µM 98% | [5]; [17] 99% | [5]; at 50.0 µM 91% | [5]; at 100.0 µM 96% | [6]; at 1.2 µM 97% | [6]; at 3.7 µM 98% | [6]; at 11.0 µM 99% | [6]; at 33.0 µM 99% | [6]; at 100.0 µM 95% | [7]; [16] 95% | [7]; [17] 98% | [7]; at 50.0 µM 82.9% | [8]; at 11.0 µM 88% | [8]; at 33.0 µM 95% | [8]; at 100.0 µM 98% | [9]; [16] 99% | [9]; [17] 99% | [9]; at 50.0 µM 89.4% | [10]; at 11.0 µM 87% | [10]; at 33.0 µM 97% | [10]; [17] 99% | [10]; at 50.0 µM 85.2% | [10]; at 100.0 µM 99% | [11]; at 11.0 µM 88% | [11]; at 33.0 µM 96% | [11]; at 100.0 µM 98% | [12]; at 3.7 µM 80% | [12]; at 11.0 µM 94% | [12]; at 33.0 µM 97% | [12]; at 100.0 µM 97% | [13]; at 1.2 µM 93% | [13]; at 3.7 µM 95% | [13]; at 11.0 µM 97% | [13]; at 33.0 µM 98% | [13]; at 100.0 µM 97% | [14]; [16] 97% | [14]; [17] 99% | [14]; at 50.0 µM 81.8% | [15]; at 1.2 µM 96% | [15]; at 3.7 µM 96% | [15]; at 11.0 µM 96% | [15]; at 33.0 µM 96% | [15]; at 100.0 µM 97%
inactive: [1]; at 1.2 µM 15% | [1]; at 3.7 µM 62% | [2]; at 1.2 µM 9% | [2]; at 3.7 µM 35% | [3]; at 1.2 µM 12% | [3]; at 3.7 µM 51% | [8]; at 1.2 µM 6% | [8]; at 3.7 µM 43% | [10]; at 1.2 µM -9% | [10]; at 3.7 µM 14% | [10]; [16] 16% | [11]; at 1.2 µM 6% | [11]; at 3.7 µM 33% | [12]; at 1.2 µM 35%
